# In PubChem BioAssay AID1014 (NMMLSC, 2008):
# Active and inactive are the calls of the source. No stated cut-off is given here; in the data, active means inhibition of mean fluorescence above about 33%; inactive means the rest.
# Test: blockers of bacterial quorum-sensing reporter fluorescence – flow cytometry, SAR analogs, SAR follow-up (AID 1014);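 further: Staphylococcus aureus RN6390 with RNAIII-GFP reporter stimulated by AIP; bacteria incubated with compound for 3 hours at 37 °C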
# Conditions: at 20 µM, stronger effect = higher value; inhibition of percent positive cells: measured here: percent reporter-positive cells
Compound,inhibition of percent positive cells [%],inhibition of mean fluorescence
CC(=O)c1cc2c(cc1NC(=O)CN1CCOCC1)OCO2,-1,-26.1% (inactive)
O=C(Nc1ccc2c(c1)OCO2)C(c1ccccc1)N1CCN(C(=O)c2ccco2)CC1 (stereo not drawn),1,-23.7% (inactive)
CC(=O)Nc1ccc(Nc2nc3c(S(=O)(=O)c4ccc(C(C)C)cc4)nnn3c3ccccc23)cc1,0.4,13.8% (inactive)
CC(=O)c1cc2c(cc1NC(=O)CN1CCN(C(c3ccccc3)c3ccccc3)CC1)OCO2,0.4,38.7% (active)
O=C1CS/C(=N\C(=O)N2c3ccccc3Sc3ccccc32)N1,52.4,91.4% (active)
O=C(Nc1ccc2c(c1)OCCO2)N1CCCC(CN2CCc3ccccc3C2)C1 (stereo not drawn),0.1,-1.4% (inactive)
O=C(NCC(c1cccnc1)N1CCN(c2ccc(F)cc2)CC1)c1ccc(F)cc1 (stereo not drawn),-0.2,-11.6% (inactive)
COc1ccc(Nc2nc3c(S(=O)(=O)c4ccc(Cl)cc4)nnn3c3ccccc23)cc1,-0.9,-19.3% (inactive)
O=C(c1ccco1)c1coc2ccc(O)cc12,0.2,-10.7% (inactive)
CCOC(=O)c1cnc2ccc(OC(F)(F)F)cc2c1Nc1ccccc1C(=O)O,0.6,22.4% (inactive)
CN1CCN(C(C(=O)NC2CCCCC2)c2cc3c(cc2[N+](=O)[O-])OCO3)CC1 (stereo not drawn),-0.4,-5.8% (inactive)
COc1ccc(C(=O)c2coc3ccc(O)cc23)cc1,0.8,5% (inactive)
O=C(NCCN1CCN(C(=O)c2cc(F)c(F)cc2Cl)CC1)c1cc(F)c(F)cc1Cl,-1.2,-25.7% (inactive)
N#Cc1c(NC(=O)COc2ccccc2)sc2c1CCCC2,2.5,-5% (inactive)
O=C(O)c1cc([N+](=O)[O-])cc([N+](=O)[O-])c1Nc1ccc(Cl)cc1,0.2,-16.3% (inactive)
CCN1CCN(C(CNC(=O)c2ccc(F)cc2)c2cccnc2)CC1 (stereo not drawn),-0.6,-8.8% (inactive)
COc1ccc(Nc2nc3c(S(=O)(=O)c4ccc(C)cc4)nnn3c3ccsc23)cc1,-0.3,-6.2% (inactive)
COc1ccc(S(=O)(=O)c2nnn3c2nc(Nc2ccccc2)c2ccccc23)cc1,0.4,-22.4% (inactive)
N#Cc1c(NC(=O)CN2C(=O)c3ccccc3C2=O)oc(-c2ccccc2)c1-c1ccccc1,0.2,41.7% (active)
COc1ccc(Nc2ccccc2C(=O)O)cc1,-2.8,0.6% (inactive)

Compound,inhibition of percent positive cells [%],inhibition of mean fluorescence
COc1ccc(NC(=O)C(c2cc3c(cc2[N+](=O)[O-])OCO3)N2CC(C)CC(C)C2)cc1 (stereo not drawn),0.5,49.3% (active)
O=C(CN1CC(c2ccccc2)CC1=O)Nc1ccc2c(c1)OCO2 (stereo not drawn),-0.1,5.5% (inactive)
COc1ccc(S(=O)(=O)c2nnn3c2nc(Nc2ccccc2C)c2ccccc23)cc1,0.4,-17.1% (inactive)
O=C(O)c1ccccc1Nc1ccnc(N2CCOCC2)n1,0,5.6% (inactive)
Cc1ccc(N=C2NC(=O)CC(C(=O)Nc3cccc4ccccc34)S2)cc1 (stereo not drawn),-0.7,-4.5% (inactive)
NC1=NC(=O)CC(C(=O)Nc2cccc3ccccc23)S1 (stereo not drawn),1.5,20.2% (inactive)
COc1ccc(OC)c(C(=O)c2coc3ccc(O)cc23)c1,0,-21.9% (inactive)
O=C(NCC(c1cccnc1)N1CCOCC1)c1cccc(Cl)c1 (stereo not drawn),0.6,-6.2% (inactive)
CCc1ccc(S(=O)(=O)c2nnn3c2nc(Nc2ccc(OC)cc2)c2sccc23)cc1,-0.5,5.8% (inactive)
CSCCC(NC(=O)c1ccccc1)C(=O)OCC(=O)Nc1sc2c(c1C#N)CCCC2 (stereo not drawn),-0.2,40.6% (active)
O=C(CCN1CCN(c2ccccc2)CC1)Nc1ccc2c(c1)OCO2,1.3,5.8% (inactive)
O=C(NC1CCCC1)C(c1cc2c(cc1[N+](=O)[O-])OCO2)N1CCC(Cc2ccccc2)CC1 (stereo not drawn),-0.6,4.9% (inactive)
O=C(O)c1cc(Nc2ccccc2C(=O)O)nc(Nc2ccccc2C(=O)O)n1,-0.3,2.4% (inactive)
COc1cc(Nc2cc(C)nc3nc(C)nn23)c(C(=O)O)cc1OC,0.5,-11.6% (inactive)
O=C(Nc1ccc2c(c1)OCO2)C(c1ccc(Cl)cc1)N1CCN(C(=O)c2ccco2)CC1 (stereo not drawn),-0.3,2.2% (inactive)
O=C(NCC(c1cccnc1)N1CCc2ccccc21)c1ccc(F)c(F)c1 (stereo not drawn),-0.3,19.9% (inactive)
COc1c(F)c(F)c(C(=O)O)c(Nc2ccccc2C)c1F,-0.2,9.6% (inactive)
COc1c(F)c(F)c(C(=O)O)c(Nc2ccc(C)cc2)c1F,-1.6,9.1% (inactive)
Cc1ccc(Nc2ncccc2C(=O)O)cc1,-1.3,-7.8% (inactive)
